Common to all, as to test: yeast three-hybrid, YBZ-1, SC-Leu-His + 0.5 mM 3-AT, 4 days
Common to all, as to settings: tags: N-Gal4 AD-HA kept; label: inside an RPR1-promoter hybrid RNA with tandem MS2 sites; ssRNA

In experiment [1] the target is PUM1 PUF domain R4-DFS (Homo sapiens, UniProt Q14671 828-1176, N971D;H972F;Q975S). Put shortly: (§1)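 Repeat regions from input (SC-Leu) and selection (SC-Leu-His + 0.5 mM 3-AT) plates were PCR-amplified and Illumina-sequenced after four days of growth. The cells were strain YBZ-1 with a LexA–MS2 coat fusion and a HIS3 reporter, co-expressing Pumilio-1 PUF domain libraries and matching RNA elements from a centromeric plasmid. The interaction score is the log change in variant frequency from input to selection, taken in log2 with a pseudocount of 1 for absent variants.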

Experiment [2] deals with PUM1 PUF domain R8-SWQ (Homo sapiens, UniProt Q14671 828-1176, N1122S;Y1123W). In short, it runs like this: as §1
In experiment [3] the target is PUM1 PUF domain R4-DYM (Homo sapiens, UniProt Q14671 828-1176, N971D;H972Y;Q975M). Put shortly: as §1
The target of experiment [4] is PUM1 PUF domain R3-SRN (Homo sapiens, UniProt Q14671 828-1176, C935S;Q939N). Put shortly:
as §1

The target of experiment [5] is PUM1 PUF domain R5-LWS (Homo sapiens, UniProt Q14671 828-1176, C1007L;R1008W;Q1011S). Put shortly: as §1
Experiment [6] has as its target PUM1 PUF domain R5-RPM (Homo sapiens, UniProt Q14671 828-1176, C1007R;R1008P;Q1011M). In short, it runs like this:
as §1

Experiment [7] deals with PUM1 PUF domain R5-HHH (Homo sapiens, UniProt Q14671 828-1176, C1007H;R1008H;Q1011H). In short, it runs like this:
as §1

Experiment [8] has as its target PUM1 PUF domain R5-QHV (Homo sapiens, UniProt Q14671 828-1176, C1007Q;R1008H;Q1011V). Put shortly: as §1
Experiment [9] concerns the target PUM1 PUF domain R1-LWK (Homo sapiens, UniProt Q14671 828-1176, S863L;R864W;Q867K). Put shortly:
as §1

Experiment [10] addresses PUM1 PUF domain R1-RRI (Homo sapiens, UniProt Q14671 828-1176, S863R;Q867I). Put shortly:
as §1

The target in experiment [11] is PUM1 PUF domain R1-IWR (Homo sapiens, UniProt Q14671 828-1176, S863I;R864W;Q867R). In short, it runs like this:
as §1

Experiment [12] concerns the target PUM1 PUF domain R2-VFQ R3-THE R4-TFR (Homo sapiens, UniProt Q14671 828-1176, N899V;Y900F;C935T;R936H;Q939E;N971T;H972F;Q975R). In short, it runs like this: as §1
The target of experiment [13] is PUM1 PUF domain R4-FNA (Homo sapiens, UniProt Q14671 828-1176, N971F;H972N;Q975A). Put shortly:
as §1

Experiment [14] deals with PUM1 PUF domain R3-IWY (Homo sapiens, UniProt Q14671 828-1176, C935I;R936W;Q939Y). In short, it runs like this: as §1
Experiment [15] addresses PUM1 PUF domain R2-LIM (Homo sapiens, UniProt Q14671 828-1176, N899L;Y900I;Q903M). Put shortly: as §1
In experiment [16] the target is PUM1 PUF domain R5-TEE (Homo sapiens, UniProt Q14671 828-1176, C1007T;R1008E;Q1011E). Put shortly: as §1
Experiment [17] deals with PUM1 PUF domain R8-LYF (Homo sapiens, UniProt Q14671 828-1176, N1122L;Q1126F). In short, it runs like this: as §1
Experiment [18] concerns the target PUM1 PUF domain R8-HWP (Homo sapiens, UniProt Q14671 828-1176, N1122H;Y1123W;Q1126P). Put shortly:
as §1

Experiment [19] concerns the target PUM1 PUF domain R3-SCK (Homo sapiens, UniProt Q14671 828-1176, C935S;R936C;Q939K). Put shortly: as §1
Experiment [20] addresses PUM1 PUF domain R3-RAR (Homo sapiens, UniProt Q14671 828-1176, C935R;R936A;Q939R). Put shortly:
as §1

PUM1 PUF domain R5-LWS, sequence (Q14671 828-1176 C1007L/R1008W/Q1011S): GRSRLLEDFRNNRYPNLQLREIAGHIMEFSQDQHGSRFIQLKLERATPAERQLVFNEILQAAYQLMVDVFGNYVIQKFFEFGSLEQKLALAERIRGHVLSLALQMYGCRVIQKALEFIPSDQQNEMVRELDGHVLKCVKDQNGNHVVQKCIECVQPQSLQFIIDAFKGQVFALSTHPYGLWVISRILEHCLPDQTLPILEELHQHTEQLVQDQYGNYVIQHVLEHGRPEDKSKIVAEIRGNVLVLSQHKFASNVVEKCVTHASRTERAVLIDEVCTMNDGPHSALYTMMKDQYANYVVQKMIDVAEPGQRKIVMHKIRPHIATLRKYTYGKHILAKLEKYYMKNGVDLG
PUM1 PUF domain R1-IWR, sequence (Q14671 828-1176 S863I/R864W/Q867R): as the sequence (Q14671 828-1176 C1007L/R1008W/Q1011S) above, with S36I, R37W, Q40R, L180C, W181R, S184Q counted along it
PUM1 PUF domain R3-IWY, sequence (Q14671 828-1176 C935I/R936W/Q939Y): as the sequence (Q14671 828-1176 C1007L/R1008W/Q1011S) above, with C108I, R109W, Q112Y, L180C, W181R, S184Q counted along it
PUM1 PUF domain R8-LYF, sequence (Q14671 828-1176 N1122L/Q1126F): as the sequence (Q14671 828-1176 C1007L/R1008W/Q1011S) above, with L180C, W181R, S184Q, N295L, Q299F counted along it
PUM1 PUF domain R1-RRI, sequence (Q14671 828-1176 S863R/Q867I): as the sequence (Q14671 828-1176 C1007L/R1008W/Q1011S) above, with S36R, Q40I, L180C, W181R, S184Q counted along it
PUM1 PUF domain R2-VFQ R3-THE R4-TFR, sequence (Q14671 828-1176 N899V/Y900F/C935T/R936H/Q939E/N971T/H972F/Q975R): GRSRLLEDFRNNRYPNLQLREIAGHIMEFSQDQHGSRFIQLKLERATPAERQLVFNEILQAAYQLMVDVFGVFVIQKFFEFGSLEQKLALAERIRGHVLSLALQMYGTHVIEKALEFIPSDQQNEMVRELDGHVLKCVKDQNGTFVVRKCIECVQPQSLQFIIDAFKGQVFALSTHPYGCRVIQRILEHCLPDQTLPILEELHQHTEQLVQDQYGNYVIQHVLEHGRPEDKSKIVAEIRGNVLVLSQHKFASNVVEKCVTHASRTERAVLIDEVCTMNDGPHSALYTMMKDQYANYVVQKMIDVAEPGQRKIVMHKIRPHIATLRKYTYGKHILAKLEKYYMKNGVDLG
PUM1 PUF domain R5-HHH, sequence (Q14671 828-1176 C1007H/R1008H/Q1011H): as the sequence (Q14671 828-1176 C1007L/R1008W/Q1011S) above, with L180H, W181H, S184H counted along it
PUM1 PUF domain R5-TEE, sequence (Q14671 828-1176 C1007T/R1008E/Q1011E): as the sequence (Q14671 828-1176 C1007L/R1008W/Q1011S) above, with L180T, W181E, S184E counted along it
PUM1 PUF domain R2-LIM, sequence (Q14671 828-1176 N899L/Y900I/Q903M): as the sequence (Q14671 828-1176 C1007L/R1008W/Q1011S) above, with N72L, Y73I, Q76M, L180C, W181R, S184Q counted along it
PUM1 PUF domain R8-HWP, sequence (Q14671 828-1176 N1122H/Y1123W/Q1126P): as the sequence (Q14671 828-1176 C1007L/R1008W/Q1011S) above, with L180C, W181R, S184Q, N295H, Y296W, Q299P counted along it
PUM1 PUF domain R5-QHV, sequence (Q14671 828-1176 C1007Q/R1008H/Q1011V): as the sequence (Q14671 828-1176 C1007L/R1008W/Q1011S) above, with L180Q, W181H, S184V counted along it

With “GGCUAGAACUAGUGGAUCCCCCGGCGCCCGGCGGCUCGAGCCCGGGUAAGUGUAAAUAGUCUGCAUGCCGCCGGGCGCCAUGCCUGCAGGUCGACUCUAGAAAACAUG”, the binding signal is 6.43 log2 enrichment (interaction score) in experiment [1]; 4.66 log2 enrichment (interaction score) in experiment [2]; 4.83 log2 enrichment (interaction score) in experiment [3]; 4.26 log2 enrichment (interaction score) in [4]; 2.04 log2 enrichment (interaction score) in experiment [5].
Take “GGCUAGAACUAGUGGAUCCCCCGGCGCCCGGCGGCUCGAGCCCGGGUAAGUGUUAAUAGUCUGCAUGCCGCCGGGCGCCAUGCCUGCAGGUCGACUCUAGAAAACAUG”: the binding signal in experiment [6] is 2.25 log2 enrichment (interaction score); in [5] it was 2.93 log2 enrichment (interaction score); in experiment [7] it was 5.29 log2 enrichment (interaction score); in [8], 3.88 log2 enrichment (interaction score).
Regarding “GGCUAGAACUAGUGGAUCCCCCGGCGCCCGGCGGCUCGAGCCCGGGUAAGUGUCAAUAGUCUGCAUGCCGCCGGGCGCCAUGCCUGCAGGUCGACUCUAGAAAACAUG”, the binding signal in experiment [5] is 2.81 log2 enrichment (interaction score).
As for “GGCUAGAACUAGUGGAUCCCCCGGCGCCCGGCGGCUCGAGCCCGGGUAAGUGUACAUAGUCUGCAUGCCGCCGGGCGCCAUGCCUGCAGGUCGACUCUAGAAAACAUG”, the binding signal in experiment [3] is 5.08 log2 enrichment (interaction score).
Take “GGCUAGAACUAGUGGAUCCCCCGGCGCCCGGCGGCUCGAGCCCGGGUAAGUGUAAAUCGUCUGCAUGCCGCCGGGCGCCAUGCCUGCAGGUCGACUCUAGAAAACAUG”: the binding signal was 4.58 log2 enrichment (interaction score) in experiment [9], 3.61 log2 enrichment (interaction score) in experiment [10] and 2.56 log2 enrichment (interaction score) in experiment [11].
For the sequence “GGCUAGAACUAGUGGAUCCCCCGGCGCCCGGCGGCUCGAGCCCGGGUAAGUGUACGAAGUCUGCAUGCCGCCGGGCGCCAUGCCUGCAGGUCGACUCUAGAAAACAUG”, the binding signal in experiment [12] was 3.9 log2 enrichment (interaction score).
Consider “GGCUAGAACUAGUGGAUCCCCCGGCGCCCGGCGGCUCGAGCCCGGGUAAGUGUAUAUAGUCUGCAUGCCGCCGGGCGCCAUGCCUGCAGGUCGACUCUAGAAAACAUG”, for which the binding signal was 6.8 log2 enrichment (interaction score) in experiment [1] and 2.23 log2 enrichment (interaction score) in experiment [13].
As for “GGCUAGAACUAGUGGAUCCCCCGGCGCCCGGCGGCUCGAGCCCGGGUAAGUGUAAGUAGUCUGCAUGCCGCCGGGCGCCAUGCCUGCAGGUCGACUCUAGAAAACAUG”, the binding signal in experiment [4] was 1.88 log2 enrichment (interaction score); in [14] it was 1.76 log2 enrichment (interaction score).
On to “GGCUAGAACUAGUGGAUCCCCCGGCGCCCGGCGGCUCGAGCCCGGGUAAGUGUAAAUUGUCUGCAUGCCGCCGGGCGCCAUGCCUGCAGGUCGACUCUAGAAAACAUG”, for which the binding signal in experiment [11] is 1.52 log2 enrichment (interaction score).
Consider “GGCUAGAACUAGUGGAUCCCCCGGCGCCCGGCGGCUCGAGCCCGGGUAAGUGUAAAGAGUCUGCAUGCCGCCGGGCGCCAUGCCUGCAGGUCGACUCUAGAAAACAUG”, for which the binding signal in [15] is 3.94 log2 enrichment (interaction score).
On to “GGCUAGAACUAGUGGAUCCCCCGGCGCCCGGCGGCUCGAGCCCGGGUAAGUGUGAAUAGUCUGCAUGCCGCCGGGCGCCAUGCCUGCAGGUCGACUCUAGAAAACAUG”, for which the binding signal was 1.62 log2 enrichment (interaction score) in experiment [5] and 3.25 log2 enrichment (interaction score) in [16].
“GGCUAGAACUAGUGGAUCCCCCGGCGCCCGGCGGCUCGAGCCCGGGUAAGCGUAAAUAGUCUGCAUGCCGCCGGGCGCCAUGCCUGCAGGUCGACUCUAGAAAACAUG”: the figures for the binding signal in experiment [17] and in [18] were 2.3 log2 enrichment (interaction score) and 5.59 log2 enrichment (interaction score), respectively.
Take “GGCUAGAACUAGUGGAUCCCCCGGCGCCCGGCGGCUCGAGCCCGGGUAAGUGUAAUUAGUCUGCAUGCCGCCGGGCGCCAUGCCUGCAGGUCGACUCUAGAAAACAUG”: the binding signal is 3.52 log2 enrichment (interaction score) in experiment [19], 3.75 log2 enrichment (interaction score) in experiment [20] and 3.36 log2 enrichment (interaction score) in experiment [14].

These data come from article PMC8384837, “Expanding the binding specificity for RNA recognition by a PUF domain”.
